In PubChem BioAssay AID1220 (Sanford-Burnham Center for Chemical Genomics, 2008):
Screen size: about 190,000 compounds; about 1,300 (0.68%) were called active. Rule as the data show it: active = inhibition above about 50%; inactive = the rest. The full list was thinned out, with actives kept by preference.

Each molecule was assayed against Mannose-6-phosphate isomerase (Homo sapiens) (UniProt P34949) (assay: human PMI inhibitors, high substrate, primary screen, biochemical, fluorescence intensity, high mannose 6-phosphate (AID 1220)). Conditions: recombinant PMI enzyme, coupled fluorescence intensity; at 20 µM; stronger effect = higher value.
Chain of Mannose-6-phosphate isomerase (Homo sapiens) (P34949 whole entry, looked up): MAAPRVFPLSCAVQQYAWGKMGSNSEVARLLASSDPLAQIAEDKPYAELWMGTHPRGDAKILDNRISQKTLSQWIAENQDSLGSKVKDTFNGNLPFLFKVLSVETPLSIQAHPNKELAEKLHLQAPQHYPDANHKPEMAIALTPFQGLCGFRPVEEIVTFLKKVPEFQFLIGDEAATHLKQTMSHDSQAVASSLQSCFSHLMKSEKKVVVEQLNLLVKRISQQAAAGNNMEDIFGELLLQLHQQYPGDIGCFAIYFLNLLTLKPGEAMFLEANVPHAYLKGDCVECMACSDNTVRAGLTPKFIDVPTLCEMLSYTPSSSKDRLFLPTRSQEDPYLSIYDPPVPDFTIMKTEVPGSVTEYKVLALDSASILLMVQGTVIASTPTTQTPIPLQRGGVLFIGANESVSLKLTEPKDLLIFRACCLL
`COc1cccc(CNC(=O)c2nnn(-c3ccc(OC(F)(F)F)cc3)c2N)c1` was tested, and the inhibition was -5.4% (inactive). With `O=C(Nc1ccccc1NC(=O)C1CCCO1)c1ccco1` (configuration not stated) the inhibition was 51.8% (active). In the case of `COc1cc(NC(=S)NCCC(c2ccccc2)c2ccccc2)c(OC)cc1Cl`, the inhibition is reported as 17.2% (inactive). In the case of `CCN(CC(=O)NCc1cccs1)C(=O)CCc1c[nH]c2ccccc12`, the inhibition is reported as 8.8% (inactive). In the case of `O=C(O)/C(=C\c1ccc(Br)cc1)c1ccc(S(=O)(=O)N2CCCCC2)s1`, the inhibition is reported as 3.7% (inactive). `CN(CCO)c1cc(N2CCC3(CC2)OCCO3)c2nonc2c1[N+](=O)[O-]` was tested, and the inhibition was 34.9% (inactive). With `CCCCn1c(NC(=O)CC)c(C#N)c2nc3ccccc3nc21` the inhibition was 13% (inactive). `Cc1ccc(-c2nnn(CC(=O)N(CC3CCCO3)C(C(=O)NCC3CCCO3)c3ccc(F)cc3)n2)o1` (configuration not stated) was tested, and the inhibition was 2.7% (inactive). In the case of `Cc1ccc([C@H]2C(C#N)=C(N)Oc3cc(C)oc(=O)c32)o1`, the inhibition is reported as -11.4% (inactive). In the case of `COc1ccc(CN2CCN(C(=O)c3cc(OC)c(OC)c(OC)c3)CC2)cc1OC`, the inhibition is reported as -8.2% (inactive). In the case of `Nc1nc2c(s1)COc1ccccc1-2`, the inhibition is reported as 11.1% (inactive). With `N#CC1=C(N)SC2(CCCCC2)SC1c1ccccc1` (configuration not stated) the inhibition was -5.5% (inactive). For `Cc1ccc(N2C(N)=C(C#N)C(c3cccnc3)C3=C2CCCC3=O)cc1` (configuration not stated), the inhibition was 47.7% (inactive). In the case of `CCN(CC)c1ccc(N=Cc2c(C)[nH]c3ccccc23)cc1`, the inhibition is reported as 69.7% (active). `CCOC(=O)c1ccc(NC(=O)c2n[nH]c(=O)c3ccccc23)cc1` was tested, and the inhibition was -0.1% (inactive). For `O=C(C/C=N/OCc1c(Cl)cccc1Cl)c1cnc(-c2ccccc2)s1`, the inhibition was 14.6% (inactive). With `Cn1cc(C2CC(c3ccccc3)=NN2C(=O)c2ccccc2)c2ccccc21` (configuration not stated) the inhibition was 20.9% (inactive). With `S=C(Nc1ccc(Cl)c(Cl)c1)N1CCOCC1` the inhibition was 10.9% (inactive). For `Cc1cnc(CN2CCc3c([nH]c4ccccc34)C2CC(C)C)[nH]1` (configuration not stated), the inhibition was 11.2% (inactive). In the case of `COCCOC(=O)/C(=C/c1ccc(OC(=O)c2ccccc2)cc1)C(C)=O`, the inhibition is reported as 0.4% (inactive). With `CC(=O)c1ccc(N2CCN(CC(=O)N(CC(C)C)c3c(N)n(CC(C)C)c(=O)[nH]c3=O)CC2)cc1` the inhibition was -0.1% (inactive). With `CC(C)C(=O)Nc1ccc2nn(-c3ccccc3)nc2c1` the inhibition was -0.5% (inactive). For `O=C(O)Cc1ccc(NC(=O)c2cnccn2)cc1`, the inhibition was -9.7% (inactive). With `C=CCOC(=O)C1=C[C@@H](c2ccc3c(c2)OCO3)C[C@@H](OCc2ccc(CO)cc2)O1` the inhibition was 20% (inactive). `COc1cccc(C(=O)N2CCN(Cc3ccccc3[N+](=O)[O-])CC2)c1` was tested, and the inhibition was -13.8% (inactive). In the case of `COc1cccc2c1C(=O)c1ccc3ccccc3c1C2=O`, the inhibition is reported as -81.6% (inactive). `S=C(Nc1ccc2c(c1)OCCO2)Nc1ccc2c(c1)OCO2` was tested, and the inhibition was 62.7% (active). `O=C(CSc1ncn(-c2ccccc2)n1)Nc1nncs1` was tested, and the inhibition was 5.2% (inactive). `O=C(CCc1ccccc1)NNc1cc(N2CCCCC2)nc(N2CCCCC2)n1` was tested, and the inhibition was 53.4% (active). For `Cc1ccc(NC(=S)Nc2cccc3cnccc23)cc1C`, the inhibition was -34.8% (inactive). In the case of `CCS(=O)(=O)c1ccc2oc(=O)c(/C=C(\O)c3ccc(Cl)cc3)nc2c1`, the inhibition is reported as 17.4% (inactive). In the case of `O=C(CN1CCN(c2ccc(O)cc2)CC1)NC(c1ccccc1)c1ccccc1`, the inhibition is reported as 64% (active). `Cc1ccc(N=Cc2ccc(O)cc2O)cc1F` was tested, and the inhibition was 9.7% (inactive). `O=c1c2c([N+](=O)[O-])cc([N+](=O)[O-])cc2sn1-c1ccc(Br)cc1` was tested, and the inhibition was 104% (active). For `S=C(Nc1ccccc1Cl)N1CCCC1`, the inhibition was 13.6% (inactive). `CCOC(=O)c1c(C)n(C)c2ccc(O)c(CN3CCCCC3)c12` was tested, and the inhibition was 8.7% (inactive). With `Cc1cc(-n2c(C)cc(C(=O)COc3ccccc3[N+](=O)[O-])c2C)no1` the inhibition was 9.1% (inactive). In the case of `COc1ccc(N=Cc2cccc(C)c2O)cc1Cl`, the inhibition is reported as 7.9% (inactive). With `CCOC(=O)/C(C#N)=C\c1ccc(OC)c(OC)c1` the inhibition was -3.6% (inactive). `O=C(O)[C@@H]1[C@@H]2C[C@@H]2CN1c1ncccc1[N+](=O)[O-]` was tested, and the inhibition was 65.1% (active). In the case of `CC1(C)CC(=O)C2=C(C1)NC(=O)NC2c1ccccc1` (configuration not stated), the inhibition is reported as -2.6% (inactive). `O=C(O)c1cc(Cl)c(Cl)cc1C(=O)Nc1cccc2ncccc12` was tested, and the inhibition was 54.8% (active). With `COc1ccc(CNC(=S)Nc2ccc(OC)cc2)cc1` the inhibition was 7.4% (inactive). `CCOc1ccccc1N1CSC2=C(C#N)C(c3c(OC)ccc4ccccc34)CC(=O)N2C1` (configuration not stated) was tested, and the inhibition was 67.1% (active). `CCn1ncc(Br)c1C(=O)Nc1ccc2c(c1)OCCO2` was tested, and the inhibition was 0.3% (inactive). For `CCOC(=O)c1ccc(S(=O)(=O)Nc2ccc3cn[nH]c3c2)cc1`, the inhibition was 24.1% (inactive). With `Cc1ccc(NS(=O)(=O)c2ccc(Br)s2)nc1` the inhibition was 66.2% (active). In the case of `CSc1ccccc1NC(=O)CO/N=C(\C)c1cc2ccccc2o1`, the inhibition is reported as 14.6% (inactive). `COC(=O)c1ccc(COC(=O)CNC(=O)c2ccco2)cc1` was tested, and the inhibition was 1.5% (inactive). With `Cc1ccc(NC(N)=S)cc1` the inhibition was -4.6% (inactive). In the case of `CCOC(=O)Nc1sc2c(c1C(N)=O)CCC(C)C2` (configuration not stated), the inhibition is reported as -7.3% (inactive). `Fc1ccc(CN2CCCCCCC2)cc1` was tested, and the inhibition was -6.8% (inactive). With `COc1ccccc1Sc1nc(-c2ccccn2)ncc1OC` the inhibition was -3.1% (inactive). `O=C1C2C3C=CC(C3)C2C(=O)N1CNc1ccc(O)cc1` (configuration not stated) was tested, and the inhibition was 58.4% (active). In the case of `Fc1ccc(NCc2cccnc2)cc1`, the inhibition is reported as -2% (inactive). `O=C(COc1cccc2cccnc12)NCC(F)(F)F` was tested, and the inhibition was 56.1% (active). With `CCCN1C(=O)/C(=C\C=C2/C=CN(CC)c3ccccc32)SC1=S` the inhibition was 65.3% (active). `COc1ccccc1NCCC(=O)OCC(=O)Nc1ccc(Cl)cn1` was tested, and the inhibition was 50.3% (active). With `COc1cccc(C(=O)Nc2ccc3c(c2)C(=O)N(CCC(=O)O)C3=O)c1` the inhibition was 3.7% (inactive). `COc1ccc(S(=O)(=O)c2ccc(OC)cc2)cc1` was tested, and the inhibition was 6.7% (inactive). In the case of `Cc1cc(C)n(CCN(C)c2nc3nonc3nc2NC2CC2)n1`, the inhibition is reported as 14.8% (inactive). For `C=CCc1cccc(C=Nc2ccc(Br)cc2)c1O`, the inhibition was -8.2% (inactive). For `CCOC(=O)c1nc(N)c(=O)n(-c2ccc(C)cc2)n1`, the inhibition was -8.9% (inactive). `N#Cc1c(Nc2ccccc2)sc(C(=O)c2ccc(F)cc2)c1N` was tested, and the inhibition was 1.5% (inactive). In the case of `COc1ccc(C(=O)Nc2cc(OC)cc(OC)c2)cc1`, the inhibition is reported as 10% (inactive). `Cc1nc2cc3nc(C(F)(F)F)[nH]c3cc2[nH]1` was tested, and the inhibition was 52.2% (active). In the case of `CC(=O)OCCN(C)c1cc(SC(C)C)c2nonc2c1[N+](=O)[O-]`, the inhibition is reported as 24.4% (inactive). `COc1ccc(C2CC(c3ccc(OC)cc3)n3nc(NC(=O)c4ccco4)nc3N2)cc1` (configuration not stated) was tested, and the inhibition was 3.4% (inactive). `COc1cccc2c1OCC(C(=O)OCc1cccnc1)=C2` was tested, and the inhibition was 3.9% (inactive). `COCc1cc(C)nc(N/N=C/c2ccc(-c3ccc(Cl)cc3[N+](=O)[O-])o2)c1C#N` was tested, and the inhibition was 55.9% (active). For `COCc1cc(C)nc(N/N=C/c2ccc(-c3ccc(C(=O)O)c(Cl)c3)o2)c1C#N`, the inhibition was -2.9% (inactive). In the case of `COCc1cc(C)nc(N/N=C/c2ccc(-c3cc(C(=O)O)ccc3Cl)o2)c1C#N`, the inhibition is reported as -8.6% (inactive). `O=C1CCc2cc(S(=O)(=O)NC(C(=O)N3CCN(c4ccccn4)CC3)c3ccccc3)ccc2N1` (configuration not stated) was tested, and the inhibition was -3.8% (inactive). For `CNCC/C=C1/c2ccccc2CSc2ccccc21`, the inhibition was 14.2% (inactive). With `CCOc1ccc(NC(=O)NCC2CCN(c3ccc(OC)cc3)C2)cc1` (configuration not stated) the inhibition was 22.5% (inactive). For `COc1ccc(N2CCC(CNC(=O)Nc3ccc(OC)cc3OC)C2)cc1` (configuration not stated), the inhibition was 55.7% (active). In the case of `CCNC(=O)Nc1ccc(OC)cc1OC`, the inhibition is reported as -3.8% (inactive). `COc1ccc(N2CCC(CNC(=O)Nc3ccc(C)c(C)c3)C2)cc1` (configuration not stated) was tested, and the inhibition was 52.6% (active). With `COc1ccc(N2CCC(CNC(=O)Nc3ccc(Cl)cc3)C2)cc1` (configuration not stated) the inhibition was 46.2% (inactive). With `COc1ccc(NC(=O)NCc2ccncc2)c(OC)c1` the inhibition was 3.6% (inactive). `CCSc1nnc(NC(=O)C(C)(C)C)s1` was tested, and the inhibition was 2% (inactive). In the case of `CCO[C@@H]1OC(C(=O)NCc2ccccc2)=C[C@H](C2CC2)[C@H]1CCCO`, the inhibition is reported as -7.4% (inactive). For `Cc1nc(N)[nH]c(=O)c1CCC(=O)OCC(C)C`, the inhibition was -23.1% (inactive). In the case of `Nc1ccc2nc(-c3ccccc3)sc2c1`, the inhibition is reported as 26.8% (inactive). In the case of `Nc1c([N+](=O)[O-])c(=O)sc2ccccc12`, the inhibition is reported as -0.6% (inactive). `Nc1ccc2c(c1)sc1ccccc12` was tested, and the inhibition was 55.2% (active). For `Cc1c(C(=O)NCCc2ccc(S(N)(=O)=O)cc2)cccc1[N+](=O)[O-]`, the inhibition was -0.5% (inactive). With `CCCN1C/C(=C/c2cccc([N+](=O)[O-])c2)C(=O)/C(=C/c2cccc([N+](=O)[O-])c2)C1` the inhibition was -2.8% (inactive). `N#CC1=C2SCN(Cc3ccco3)CN2C(=O)CC1c1cccc2ccccc12` (configuration not stated) was tested, and the inhibition was 68.8% (active). For `N#CC1=C2SCN(Cc3ccco3)CN2C(=O)CC1c1ccccc1F` (configuration not stated), the inhibition was 15% (inactive). `COc1ccc(N2CSC3=C(C#N)C(c4cccc(OC)c4OC)CC(=O)N3C2)cc1` (configuration not stated) was tested, and the inhibition was -24.3% (inactive). For `COc1ccc2ccccc2c1C1CC(=O)N2CN(Cc3ccco3)CSC2=C1C#N` (configuration not stated), the inhibition was 62.9% (active). For `Cc1ccc(/C=C/C(=O)O)cc1S(=O)(=O)NCCCC(=O)O`, the inhibition was 0.6% (inactive). For `O=C(CCN1C(=O)C2C3C=CC(C3)C2C1=O)N1CCN(c2ccc([N+](=O)[O-])cc2)CC1` (configuration not stated), the inhibition was 21.6% (inactive). In the case of `CCC(=O)Nc1nc2nc(-c3ccccc3)cc(-c3ccccc3)n2n1`, the inhibition is reported as 0.3% (inactive). In the case of `Cc1ccc(O)c(NC(=S)NC(=O)/C=C/c2ccco2)c1`, the inhibition is reported as -3.9% (inactive). With `Cc1cc(=O)oc2cc(OCc3ccc(C(=O)N4CCN(c5ccccc5)CC4)cc3)ccc12` the inhibition was 10.2% (inactive).
